Results taken from PubChem BioAssay.
Where “and” joins values, the source holds several entries; their conditions need not be identical. Equal values may be shown once. Calls of active or inactive are those of the source. Unless noted, how the calls were made is not given here.

Assays:
[1] = test system: Wnt5a (protein binding on small-molecule microarray); assay: small molecules binding Wnt5a protein – biophysical, small-molecule microarray, 635/667 nm fluorescence, primary screen (AID 1142); settings: 635 nm fluorescence, higher = more signal;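 further: fluorescence read at 667 nm with signal to noise per printed feature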
[2] = ATP-based viability of Huh7 replicon cells – cell-based, CellTiter-Glo luminescence, basal, 48 h, cytotoxicity control for HCV replication inhibitor project, primary screen (AID 1143); settings: higher = more signal, called active from +8 up or from −8 down;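 further: Huh7 hepatoma cells carrying a hepatitis C replication reporter with no stimulus; test concentration not given here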
[3] = Pseudomonas biofilm growth suppression – PAO1 strain, BacTiter-Glo luminescence, LB-PBS, primary screen (AID 1144); settings: P. aeruginosa PAO1 biofilm, 12 h, higher = more signal
[4] = basal CRE-LacZ reporter activity in PC12 – cell-based, unstimulated, primary screen (AID 1145); settings: no forskolin, luminescence, 4.5 h, higher = more signal, called active from +8 up or from −8 down
[5] = forskolin-driven CRE-LacZ activity in PC12 – cell-based, CRE-LacZ reporter, forskolin-stimulated, primary screen (AID 1146); settings: luminescence, 4.5 h, higher = more signal, called active from +8 up or from −8 down;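 further: PC12 cells with 6xCRE LacZ reporter stimulated by forskolin 10 µM; beta-galactosidase reporter signal reflecting CREB driven transcription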
[6] = target: Streptavidin (Streptomyces avidinii) (UniProt P22629); assay: compounds binding control protein streptavidin – biophysical, small-molecule microarray, 635/667 nm fluorescence, artefact control for SMM compound annotation, primary screen (AID 1147); settings: higher = more signal;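 further: signal reflects streptavidin binding to arrayed compounds as a control protein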
[7] = probe aInhba binding on compound microarray – biochemical, small-molecule microarray, 635/667 nm fluorescence, primary screen (AID 1148); settings: higher = more signal;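 further: score merges 667nm spot fluorescence with signal-to-noise for antibody binding to printed compounds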
[8] = target: Torsin-1A (Homo sapiens) (UniProt O14656); assay: TOR1A wild-type binding on microarray – cell lysate, small-molecule microarray, lysate, 635/667 nm, primary screen (AID 1149); settings: COS7 hTOR1A-WT lysate, 635 nm fluorescence, higher = more signal
[9] = target: Torsin-1A (Homo sapiens) (UniProt O14656); assay: torsin A mutant lysate binding on microarrays – cell lysate, small-molecule microarray, COS7 lysate, 635/667 nm fluorescence, primary screen (AID 1150); settings: COS7 hTOR1A mutant lysate, 635 nm fluorescence, higher = more signal;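 further: score pools 667 nm emission and signal to noise measuring lysate protein binding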
[10] = test system: Sonic hedgehog protein (Shh); assay: Sonic hedgehog microarray binding compounds – biochemical, small-molecule microarray, 635/667 nm fluorescence, primary screen (AID 1151); settings: 635 nm fluorescence, higher = more signal;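 further: Shh protein binding to compounds spotted on small-molecule microarray slides; score combines spot fluorescence intensity with signal-to-noise across triplicate slides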
[11] = optical density shifts of acrAB sulA E. coli – strain DRC41, OD650, 48 h, E. coli filamentation inducer project, primary screen (AID 1152); settings: higher = more signal, called active from +8 up or from −8 down;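 further: E. coli MC1000 strain DRC41 lacking acrAB efflux pump and sulA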
[12] = probe aLefty1 binding on compound microarray – biochemical, small-molecule microarray, 635/667 nm fluorescence, primary screen (AID 1153); settings: higher = more signal;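 further: score merges spot fluorescence with signal-to-noise ratio from the scanned slide images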
[13] = plasmodial surface anion channel blockers, osmotic lysis – cell-based, P. falciparum Indochina, OD700, 1 h, primary screen (AID 1154); settings: P. falciparum Indochina infected RBC osmotic lysis, higher = more signal, called active from +8 up or from −8 down
[14] = plasmodial surface anion channel blockers, osmotic lysis – cell-based, P. falciparum Indochina, OD700, 2 h, primary screen (AID 1155);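 further: lysis reports solute entry through the parasite surface anion channel PSAC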; settings: P. falciparum Indochina infected erythrocytes, higher = more signal, called active from +8 up or from −8 down
[15] = changes in parasitized red cell lysis, either direction – P. falciparum Indochina, OD700, 3 h, PSAC antagonist project, primary screen (AID 1156); settings: P. falciparum-infected erythrocytes, osmotic lysis, higher = more signal, called active from +8 up or from −8 down
[16] = plasmodial surface anion channel blockers, osmotic lysis – cell-based, P. falciparum Indochina, OD700, 18 h, primary screen (AID 1157); settings: P. falciparum Indochina infected erythrocytes, osmotic lysis OD700, 18 h; higher = more signal, called active from +8 up or from −8 down
[17] = S6 kinase pathway phospho-S6 level changes – cell-based, A549, cytoblot, luminescence, serum-stimulated, primary screen (AID 1158); settings: 5 h, higher = more signal;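 further: serum-stimulated A549 lung adenocarcinoma cells; signal is phosphorylated S6 detected by cytoblot immunostaining with HRP secondary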
[18] = target: NADPH oxidase 2 (Homo sapiens) (UniProt P04839); assay: compounds shifting NOX2 Amplex Red fluorescence – cell-based, HEK293-NOX2, PMA-stimulated, NOX inhibitor project, primary screen (AID 1159); settings: 45 min, higher = more signal, called active from +8 up or from −8 down; further: test concentration not given here
[19] = target: NADPH oxidase 4 (Homo sapiens) (UniProt Q9NPH5); assay: compounds shifting NOX4 Amplex Red fluorescence – cell-based, HEK293-NOX4, tetracycline-induced, NOX inhibitor project, primary screen (AID 1160); settings: HEK293-NOX4, Amplex Red H2O2 fluorescence, 45 min; higher = more signal, called active from +8 up or from −8 down
[20] = target: NADPH oxidase 5 (Homo sapiens) (UniProt Q96PH1); assay: compounds shifting NOX5 Amplex Red fluorescence – cell-based, HEK293-NOX5, NOX inhibitor project, primary screen (AID 1161); settings: HEK293-NOX5, ionomycin, 45 min, higher = more signal
Chain of NADPH oxidase 5 (Homo sapiens) (Q96PH1 whole entry, looked up): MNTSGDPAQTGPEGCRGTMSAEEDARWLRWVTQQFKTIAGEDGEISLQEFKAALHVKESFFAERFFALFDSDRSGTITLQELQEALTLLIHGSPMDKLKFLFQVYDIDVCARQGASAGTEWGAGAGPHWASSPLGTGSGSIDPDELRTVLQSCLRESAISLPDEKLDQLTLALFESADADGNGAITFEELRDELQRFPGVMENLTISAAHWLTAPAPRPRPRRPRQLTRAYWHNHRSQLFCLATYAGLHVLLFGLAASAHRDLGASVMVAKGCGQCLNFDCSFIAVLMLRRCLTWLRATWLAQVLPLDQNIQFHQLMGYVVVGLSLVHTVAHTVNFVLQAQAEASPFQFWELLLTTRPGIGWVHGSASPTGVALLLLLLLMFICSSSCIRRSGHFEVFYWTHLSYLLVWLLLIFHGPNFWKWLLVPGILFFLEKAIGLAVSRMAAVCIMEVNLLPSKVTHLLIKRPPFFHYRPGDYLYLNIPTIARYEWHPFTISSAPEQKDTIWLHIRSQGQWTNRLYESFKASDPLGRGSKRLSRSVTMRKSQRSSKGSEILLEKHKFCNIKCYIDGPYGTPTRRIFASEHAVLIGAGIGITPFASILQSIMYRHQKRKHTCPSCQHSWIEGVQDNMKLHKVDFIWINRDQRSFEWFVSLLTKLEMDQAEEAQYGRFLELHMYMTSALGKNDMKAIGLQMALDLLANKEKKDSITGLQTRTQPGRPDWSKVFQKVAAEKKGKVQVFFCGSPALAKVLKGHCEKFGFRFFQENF

Chain of NADPH oxidase 4 (Homo sapiens) (Q9NPH5 whole entry, looked up): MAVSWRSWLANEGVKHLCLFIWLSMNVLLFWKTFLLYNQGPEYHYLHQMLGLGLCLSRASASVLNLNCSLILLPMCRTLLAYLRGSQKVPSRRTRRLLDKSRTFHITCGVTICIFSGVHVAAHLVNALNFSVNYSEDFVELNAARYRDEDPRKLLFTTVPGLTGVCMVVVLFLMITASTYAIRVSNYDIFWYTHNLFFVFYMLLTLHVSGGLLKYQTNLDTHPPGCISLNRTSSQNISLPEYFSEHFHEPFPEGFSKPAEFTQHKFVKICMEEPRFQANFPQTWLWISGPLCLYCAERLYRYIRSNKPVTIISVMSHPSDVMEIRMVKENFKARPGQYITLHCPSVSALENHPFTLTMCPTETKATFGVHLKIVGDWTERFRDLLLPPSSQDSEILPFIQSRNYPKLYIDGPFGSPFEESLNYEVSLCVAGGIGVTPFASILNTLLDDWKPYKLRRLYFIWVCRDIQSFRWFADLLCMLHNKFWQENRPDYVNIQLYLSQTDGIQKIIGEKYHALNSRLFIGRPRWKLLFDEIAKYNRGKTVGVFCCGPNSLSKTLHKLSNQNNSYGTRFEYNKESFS
Chain of NADPH oxidase 2 (Homo sapiens) (P04839 whole entry, looked up): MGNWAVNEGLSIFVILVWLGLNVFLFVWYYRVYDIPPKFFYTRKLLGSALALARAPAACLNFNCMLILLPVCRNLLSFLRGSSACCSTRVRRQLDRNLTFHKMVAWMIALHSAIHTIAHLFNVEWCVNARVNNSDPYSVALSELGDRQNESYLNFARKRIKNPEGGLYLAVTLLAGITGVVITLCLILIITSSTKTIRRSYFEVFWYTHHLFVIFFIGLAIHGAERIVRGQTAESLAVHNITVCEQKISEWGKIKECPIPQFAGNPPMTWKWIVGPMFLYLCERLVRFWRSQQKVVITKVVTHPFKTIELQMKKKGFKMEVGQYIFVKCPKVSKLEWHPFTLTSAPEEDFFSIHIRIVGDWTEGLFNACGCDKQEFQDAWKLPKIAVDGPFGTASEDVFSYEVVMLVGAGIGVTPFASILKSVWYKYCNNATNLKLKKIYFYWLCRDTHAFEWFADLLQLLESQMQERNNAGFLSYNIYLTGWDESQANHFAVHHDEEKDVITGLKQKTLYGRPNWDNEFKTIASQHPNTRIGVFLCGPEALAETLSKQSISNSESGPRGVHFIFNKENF
Chain of Streptavidin (Streptomyces avidinii) (P22629 whole entry, looked up): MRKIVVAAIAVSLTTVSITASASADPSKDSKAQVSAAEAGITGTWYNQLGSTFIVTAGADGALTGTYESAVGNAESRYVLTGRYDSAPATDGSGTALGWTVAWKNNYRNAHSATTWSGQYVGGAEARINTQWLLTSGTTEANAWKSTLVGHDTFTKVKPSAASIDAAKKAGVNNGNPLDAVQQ
Chain of Torsin-1A (Homo sapiens) (O14656 whole entry, looked up): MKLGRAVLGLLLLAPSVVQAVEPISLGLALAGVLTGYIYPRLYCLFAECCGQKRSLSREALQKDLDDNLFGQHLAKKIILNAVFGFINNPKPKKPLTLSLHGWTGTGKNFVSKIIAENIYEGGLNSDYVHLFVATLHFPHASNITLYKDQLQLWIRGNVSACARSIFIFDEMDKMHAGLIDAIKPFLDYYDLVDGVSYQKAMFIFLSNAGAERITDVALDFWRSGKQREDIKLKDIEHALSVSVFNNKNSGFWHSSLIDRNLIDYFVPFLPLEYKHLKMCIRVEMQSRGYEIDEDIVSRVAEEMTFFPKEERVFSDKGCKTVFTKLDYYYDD

Compound	composite z-score [1]	z-score [2]	z-score [3]	z-score [4]	z-score [5]	composite z-score [6]	composite z-score [7]	composite z-score [8]	composite z-score [9]	composite z-score [10]	z-score [11]	composite z-score [12]	z-score [13]	z-score [14]	z-score [15]	z-score [16]	z-score [17]	z-score [18]	z-score [19]	z-score [20]
CC(CO)N1C(=O)[C@@H]2C3C(=O)OCCC=C[C@H]3OC23C=CCN(C(C)(C)C)C(=O)[C@@H]13 (stereo not given in full)	-0.221 and 0.386	1.18 (inactive) and -0.0534 (inactive)	1.02 (inactive) and 1.16 (inactive)	-0.0859 (inactive) and -0.903 (inactive)	-0.596 (inactive) and 0.158 (inactive)	-1.5 and -0.476	-0.206 and 0.188	-0.0147 and 0.756	-0.0948 and 0.346	0.0735 and 0.915	-0.745 (inactive) and -0.506 (inactive)	-0.224 and 0.227	0.901 (inactive) and 1.86 (inactive)	-0.27 (inactive) and 0.449 (inactive)	1.02 (inactive) and 0.409 (inactive)	0.406 (inactive) and 0.112 (inactive)	1.11 and -0.113	0.793 (inactive) and 1.49 (inactive)	0.0644 (inactive) and 0.425 (inactive)	1.96 and 2.84
CCOC(=O)[C@H](Cc1ccccc1)NC(=O)CCC1CC(OC(=O)NCc2cccc3ccccc23)CC2(CCCC(COC(=O)NCCCN3CCCC3=O)O2)O1 (stereo not given in full)	0.0828	-0.486 (inactive)	-1.02 (inactive)	-0.072 (inactive)	0.309 (inactive)	0.609	-0.154	0.0655	0.327	0.63	-0.0133 (inactive)	0.0371	-0.532 (inactive)	-0.874 (inactive)	-2.17 (inactive)	-0.685 (inactive)	-0.46	1.09 (inactive)	0.487 (inactive)	-0.609
COC(=O)C1=C(C)N(Cc2ccccc2)C2=C(C(=O)c3ccccc3)[C@H](c3ccccc3)[C@@](O)(C(=O)OC)C(=O)N2[C@@H]1c1ccccc1	0.0925 and 0.179	-2.35 (inactive) and 0.428 (inactive)	-1.1 (inactive) and -0.472 (inactive)	3.09 (inactive) and -0.989 (inactive)	0.415 (inactive) and -1.18 (inactive)	0.077 and -0.118	0.0173 and -0.224	0.0486 and 0.0903	0.483 and -0.0314	0.557 and 0.757	0.809 (inactive) and 0.498 (inactive)	-0.234 and -0.168	1.74 (inactive) and 0.552 (inactive)	0.852 (inactive) and 0.417 (inactive)	-0.326 (inactive) and -0.171 (inactive)	0.442 (inactive) and 0.39 (inactive)	0.533 and -0.266	1.06 (inactive) and 0.0122 (inactive)	0.59 (inactive) and -0.238 (inactive)	1.59 and 0.157
CC(CO)N1C(=O)[C@@H]2C3C(=O)OCCC=C[C@H]3OC23C=CCN(Cc2ccccc2)C(=O)[C@@H]13 (stereo not given in full)	-0.238 and -0.381	-0.783 (inactive) and 0.124 (inactive)	2.42 (inactive) and 0.328 (inactive)	0.321 (inactive) and 0.195 (inactive)	-0.937 (inactive) and -0.56 (inactive)	-0.422 and -0.768	-0.128 and -0.0762	-0.773 and 0.447	1.55 and 1.17	-0.525 and 0.901	0.697 (inactive) and 0.925 (inactive)	-0.0162 and 0.132	3.31 (inactive) and 0.464 (inactive)	1.11 (inactive) and 0.0933 (inactive)	1.21 (inactive) and 1.05 (inactive)	0.403 (inactive) and 0.258 (inactive)	-0.388 and -0.526	1.26 (inactive) and 1.71 (inactive)	1.09 (inactive) and -0.409 (inactive)	2.15 and 2.85
COC(=O)[C@@]1(Cc2ccccc2)[C@H]2c3cc(C(=O)N(C)C)n(C[C@H](O)CO)c3C[C@H]2CN1C(=O)c1ccccc1	-0.19 and 0.0986	0.0129 (inactive) and 0.255 (inactive)	-0.256 (inactive) and -0.607 (inactive)	1.35 (inactive) and 0.204 (inactive)	0.756 (inactive) and -0.209 (inactive)	-0.0247 and 0.888	-0.0817 and 0.223	-0.593 and 0.132	0.492 and 0.92	-0.39 and -1.19	-0.741 (inactive) and -1.44 (inactive)	0.0903 and 0.415	0.67 (inactive) and 0.448 (inactive)	0.324 (inactive) and 0.32 (inactive)	1.28 (inactive) and 0.776 (inactive)	0.789 (inactive) and 0.446 (inactive)	-0.0187 and -0.333	-0.0779 (inactive) and 0.104 (inactive)	-3.17 (inactive) and -0.539 (inactive)	-4.08 and -0.292
